PNC assembly inh: perinucleolar compartment assembly inhibition | PC3M PTB-GFP, PNC prevalence imaging, 16 h; stronger effect = lower value | activity change (PNC), negative = inhibition, % at 10 µM | 140,000 compounds, 3.1% hits | AID 2417;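 active means readout at or below -70, meaning at least 70% loss of cells showing the perinucleolar compartment, a nuclear body marking cancer cells; inconclusive means readout between -30 and a set limit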;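 further: plate controls were DMSO wells for no effect and camptothecin positive control wells for full effect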
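PC3M cells stably expressing PTB-GFP, 750–1000 cells/well, treated 16 h at 37 °C with compound (23 nl of library stock), in duplicate. After paraformaldehyde fixation and Hoechst stain, imaged at 20x; PNC prevalence scored by image analysis.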
12-hLO inh: 12-hLO (ALOX12) enzyme inhibition | P18054 | purified 12-hLO, xylenol orange hydroperoxide absorbance | Potency, µM (titrated, usually from 57.1 µM), without a hit: top-dose activity change, negative = inhibition, most hits filed as inhibitors | 150,000 compounds, 0.12% hits | AID 1452; further: potency means the concentration at half of the fitted maximal effect; nearly all actives have a fitted effect of over 55% in size
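Hydroperoxide output read as Fe(III)-xylenol orange absorbance, 573-to-405 nm ratio, after 30 min reaction with 40 uM arachidonic acid. Enzyme: 150 nM purified human 12hLO, 15 min compound preincubation; 25 mM Hepes pH 7.0, room temperature.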
15-hLO-2 inh: blocks human 15-lipoxygenase 2 activity; O15296; purified 15hLO-2, xylenol orange hydroperoxide absorbance; Potency, µM (top dose mostly 57.1 µM), inactives show top-dose activity change, negative = inhibition, most hits filed as inhibitors; 110,000 compounds, 0.56% hits; further: potency means the concentration at half of the fitted maximal effect; nearly all actives have a fitted effect of over 60% in size
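Screening format was qHTS against 50 nM purified 15hLO-2 in Hepes pH 7.5 with detergent. Activity follows hydroperoxide formation from 45 uM arachidonic acid, measured as 573:405 nm absorbance ratio of the ferric-xylenol orange complex.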
IMPase Li cell: IMPase inhibition in cells with lithium potentiation; CHO-M1 cells, IP1 TR-FRET (IP-One), carbachol + lithium; Potency, µM (highest dose often 59.4 µM), without a hit: top-dose activity, negative = IMPase inhibition, actives largely listed as inhibitors; 210,000 compounds, 0.35% hits;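 further: IP1 builds up when IMPase is blocked and the TR-FRET signal falls; potency means the concentration at half of the fitted maximal effect; plate controls were basal vehicle for no effect and high inhibitor control for full effect; nearly all actives have a fitted effect of over 50% in size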
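CHO cells stably expressing M1 receptor (2000/well) were cultured 16–30 h, then exposed to compounds with a small lithium addition for 30 min at 37C. IP1 was measured by TR-FRET competition; AC50 from Hill fits.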
HPGD block: inhibitors of human 15-hydroxyprostaglandin dehydrogenase (HPGD). 150,000 compounds, 4.3% hits. P15428. purified HPGD, NADH fluorescence kinetic, PGE2 substrate. Potency, µM, inactives show top-dose activity change, negative = inhibition, actives largely listed as inhibitors; active means well fitted inhibition curve with a large enough effect, not every such curve was filed as active; inconclusive means small, poorly fitted or top-dose-only effect, or another doubt; inactive means no such curve, though single readings can be large or run the other way; further: potency means the concentration at half of the fitted maximal effect
Target sequence (P15428 whole entry, looked up): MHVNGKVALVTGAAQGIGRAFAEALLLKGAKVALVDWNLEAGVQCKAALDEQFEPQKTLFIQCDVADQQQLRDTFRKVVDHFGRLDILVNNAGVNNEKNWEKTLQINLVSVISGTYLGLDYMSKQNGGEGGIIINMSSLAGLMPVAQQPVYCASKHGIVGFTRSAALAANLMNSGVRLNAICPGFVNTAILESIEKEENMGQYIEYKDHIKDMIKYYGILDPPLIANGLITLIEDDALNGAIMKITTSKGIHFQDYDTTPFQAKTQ
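NADH formation kinetics: reaction with 30 uM PGE2 and 1 mM NAD+ (final), 20 nM enzyme, Tris-HCl pH 8 with Tween 20, after 15 min compound preincubation at room temperature. Fluorescence change, last versus first of five reads.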
IMPase cell inh: cell-permeable inhibitors of inositol monophosphatase (IMPase); P97697; CHO-M1 cells, IP1 accumulation, HTRF TR-FRET ratio; inhibition (IP1 accumulation), % at 46.1 µM; 120,000 tested, under 10 active; AID 901; active means well fitted curve in the direction sought with a large enough effect in the signal ratio, not every such curve was filed as active; inconclusive means small, poorly fitted or top-dose-only effect, or a change in a side signal; inactive means no such curve, though single readings can be large or run the other way; the % refers to the signal ratio;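 further: cells stimulated with carbachol in lithium chloride buffer; plate controls were DMSO basal wells for no effect and reference inhibitor wells for full effect; higher means more IMPase inhibition seen as more IP1 and lower FRET ratio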
Target sequence (P97697 whole entry, looked up): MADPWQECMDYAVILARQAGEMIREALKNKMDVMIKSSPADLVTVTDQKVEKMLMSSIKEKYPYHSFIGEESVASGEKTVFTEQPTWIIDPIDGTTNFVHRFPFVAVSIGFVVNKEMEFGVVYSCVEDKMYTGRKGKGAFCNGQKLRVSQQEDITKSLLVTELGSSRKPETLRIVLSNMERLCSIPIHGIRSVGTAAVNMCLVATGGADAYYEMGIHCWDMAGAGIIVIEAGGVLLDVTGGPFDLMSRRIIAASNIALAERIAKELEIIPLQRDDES
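CHO-M1, 2000 cells/well, cultured 16–30 h; cpd up to 46 uM; carbachol (50 uM solution, stimulation buffer w/ 50 mM LiCl, pH 7.4), 30 min 37C; IP-One TR-FRET, 10 min RT; Ex 320/Em 665, 620; Hill-fit AC50.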
Starred values were filed as active, the others as inactive; ? = inconclusive; . = no result given; [ ] = dose if it differs, or a comment. A selection: hits, their analogues and other compounds. The true share with any hit is near 5.3%. Unless noted, the call rests on the fitted dose curve; in most records, active means well fitted curve in the direction sought with a large enough effect; inconclusive means small, poorly fitted or top-dose-only effect, or another doubt; inactive means no such curve, though single readings can be large; an effect the other way counts as inactive or inconclusive. Unless noted, on the % scale 0 is the no-effect control and ±100 the full control effect.

SMILES	PNC assembly inh	12-hLO inh	15-hLO-2 inh	IMPase Li cell	HPGD block	IMPase cell inh
CCOC(=O)c1c(NC(=O)c2cccnc2)sc(C(C)=O)c1C	13.8	-0.7%	.	9.4%	12.6µM*	-11.5
O=C(CN(CCc1ccccc1)S(=O)(=O)c1ccc(Br)cc1)N/N=C/c1ccccc1C(=O)O	.	.	.	-0.4%	.	.
COC(=O)Cn1c(=NC(=O)c2nc3ccccc3s2)sc2cc(S(N)(=O)=O)ccc21	-22.7	1.3%	.	-4.7%	?	.
CC(C)CC(=O)NC(=S)Nc1ccccc1F	-15.2	-26.3%	-22.9%	-12.2%[38.3 µM]	20µM*	8.9
CCCCNC(=S)NCc1ccc2[nH]c(C)cc2c1	-114.6*	?	.	12.3%	-11.5%	.
Oc1cc2c(cc1O)C(c1ccccc1)CNCC2 (configuration not stated)	.	.	.	23.3%	?	.
O=C(O)CCC(=O)CCC(=O)c1ccc(Cl)cc1	-0.8	2.9%	-2.6%	-5.4%[38.3 µM]	-16.7%	1.3
Clc1ccccc1-c1nc(N/N=C/c2cccnc2)c2ccccc2n1	?	0.6%	-6.6%	-0.7%[38.3 µM]	14.1µM*	2.8
N/C(COc1ncn(-c2ccccc2)n1)=N\S(=O)(=O)c1ccc(Cl)cc1Cl	.	.	.	-6.9%	.	.
COC(=O)c1nnc(SC)nc1C(=O)OC	.	.	.	18.3%	-3.5%	.
Cc1cccc(-c2nsc(SCC(=O)NCC3CCCO3)n2)c1 (configuration not stated)	.	.	.	0.9%	.	.
Cc1ccc2nc3c(c(Nc4ccc(C)c(C)c4)c2c1)CCC3	.	.	.	.	.	-8.9
COc1ccc(OC)c(NC(=O)C2CCC(CNc3c(N4CCC(C)CC4)c(=O)c3=O)CC2)c1 (configuration not stated)	-11.2	-3.5%	-0.2%	9.3%[38.3 µM]	25.1µM*	6.4
O=C(OCc1nnc(-c2ccccc2)o1)c1ccc(S(=O)(=O)NCc2ccco2)cc1	27.4	0.8%	-14.8%	22.9%[38.3 µM]	11.2µM*	-6.6
CCOC(=O)c1cccc(NC(=O)CSc2nc3ccccc3c(=O)n2CC)c1	-93.6*	1.2%	-5.6%	3.1%	-8.2%	-22.9
Cc1ccc(-c2ccc(NC(=O)C3C4C=CC(C4)C3C(=O)O)cc2)o1 (configuration not stated)	9.9	-1.8%	-1.9%	7.3%[38.3 µM]	20µM*	4.1
Cc1nn(-c2cc(N3CCCCC3)ccc2N)c(=O)c2ccccc12	-118.9*	-2.0%	.	6.9%	3.6%	0.2
Cc1cc(C)cc(C(=O)NCC(=O)OCC(=O)Nc2cccnc2Cl)c1	.	.	.	1.5%	.	.
Cc1cccc(NCCC#N)c1	-134.0*	-3.1%	.	-10.0%	-8.4%	.
CCOC(=O)NC(NC(=S)Nc1ccc(OC)cc1)C(Cl)(Cl)Cl (configuration not stated)	5.3	-0.3%	.	0.2%	-5.2%	.
CCOC(=O)COc1ccc(C2CC(C)=NN2c2ccccc2)cc1 (configuration not stated)	.	.	.	7.4%	.	.
Cc1cccc(CSCc2nnc(N)s2)c1	-15.3	8.0%	-0.4%	-6.6%	28.2µM*	-0.9
NS(=O)(=O)c1ccc(NC(=S)NCc2cccc(Cl)c2)cc1	-24.1	-4.9%	.	.	.	-0.8
COc1ccccc1OC(=O)c1ccc2nsnc2c1	-81.1*	1.4%	2.8%	13.2%[38.3 µM]	-13.7%	-10.9
O=C(Nc1ccc(F)cc1)N1CCN(c2ccccc2F)CC1	.	.	.	.	.	14.1
SMILES	PNC assembly inh	12-hLO inh	15-hLO-2 inh	IMPase Li cell	HPGD block	IMPase cell inh
CC1=C(C#N)C(c2cn(-c3ccccc3)nc2-c2cccs2)C(C#N)=C(C)N1	-95.2*	-27.1%	-6.1%	-0.9%[38.3 µM]	-5.6%	5.4
O=C(NN=C1CCCCC1)NC1CCCCC1	?	-1.4%	.	0.8%	-9.7%	-2.8
Cn1nc(C(=O)OCCN2C(=O)c3ccccc3C2=O)c2ccccc2c1=O	27.9	-7.2%	-5.0%	3.4%[38.3 µM]	20µM*	-0.9
Cn1cccc1CC(=O)N/N=C/c1cccc2ccccc12	-14.0	0.2%	-1.6%	2.8%	15.8µM*	-1.6
Cn1c(=O)c2c(nc(SCC(=O)NCc3ccc4c(c3)OCO4)n2Cc2ccc(Cl)cc2)n(C)c1=O	-100.0*	-0.1%	.	27.6%	-14.6%	-3.0
CC(=O)NCC(=O)N1CCCC(C(=O)c2ccc(Oc3ccccc3)cc2)C1 (configuration not stated)	.	.	.	12.1%	.	.
Cc1ccccc1NC(=O)Nc1cccs1	?	-6.9%	-17.6%	12.6%[38.3 µM]	-16.8%	1.9
CCOC(=O)c1ccc(NC(=O)CN(Cc2ccc(Cl)cc2)S(C)(=O)=O)cc1	32.5	-1.0%	6.2%	29.1%[38.3 µM]	-11.1%	3.5
COC(=O)c1ccc(C(NC(=O)OCc2ccccc2)/C(C)=C/[C@@H](C)C(=O)N[C@@H](CO)Cc2ccccc2)cc1 (some centres not stated)	.	2.0%	1.4%	10.4%	-13.0%	.
O=C(CNC(=O)c1ccc(F)cc1)N/N=C/c1cn[nH]c1-c1ccccc1	-90.2*	-1.2%	.	-5.1%	-10.1%	.
CCOc1ccc(NC(=NCc2ccc3c(c2)OCO3)SC2CC(=O)N(c3ccccc3)C2=O)cc1 (configuration not stated)	-100.0*	-3.0%	.	10.1%	-6.5%	-9.3
CC(C)NC(=O)c1onc(CSc2ccccc2F)c1C(=O)O	-83.7*	1.0%	-6.6%	3.0%[38.3 µM]	-4.1%	2.8
Cc1ccc(-n2sc3ccccc3c2=O)cc1S(=O)(=O)N1CCCCC1	?	3.16µM*	0.631µM*	9.4%[38.3 µM]	1µM*	5.1
Cc1ccccc1N1CCN(C2=NC(=O)/C(=C\c3cccs3)S2)CC1	21.0	-0.3%	.	12.6%	25.1µM*	.
CCCCNC(=O)c1onc(CSc2ccccc2C)c1C(=O)O	65.1	2.1%	6.4%	-9.2%[38.3 µM]	-16.7%	-2.4
S=C(Nc1cccc(Br)c1)c1ccccc1	?	?	.	3.4%	12.6µM*	.
O=C(COC(=O)c1n[nH]c2ccccc12)Nc1ccccc1	.	.	.	4.0%	.	.
COc1ccc(NC(=O)Cn2c(=O)n(Cc3ccccc3Cl)c(=O)c3cc(OC)c(OC)cc32)cc1OC	.	.	.	.	.	6.1
CCOC(=O)c1sc(N)c(C(=O)Nc2ccc(C)cc2C)c1C	.	-20.3%	.	.	3.98µM*	.
O=C(c1ccc(NC(=S)Nc2ccc(Cl)c(Cl)c2)cc1)N1CCCC1	15.8	-5.7%	.	2.6%	11.2µM*	-1.0
Cc1ccn2c(c1)nc(=S)n2C(=O)c1ccco1	19.5	3.6%	.	-1.4%	-25.7%	.
Cc1ccc(O)c(C(=O)c2cnc3c(c2)CN(CCC(C)C)C(=O)N3)c1	0.9	-14.8%	-7.2%	-3.1%[38.3 µM]	-20.2%	-3.5
